The values below come from PubChem BioAssay.

Test [1] concerns Human papillomavirus type 1a protein E7 (residues 44-93). In words: small molecules binding HPV E7 44-93 – biochemical, small-molecule microarray, residues 44-93, 635 nm fluorescence, primary screen (AID 1108).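 Note: E7 fragment applied at 1 µg/mL in TBST for 1 h at 4 C; score combines spot fluorescence with its signal to noise ratio.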 The note with it: fluorescence 635 nm, higher = more signal.
Test [2] in a line: hepatitis C replication reporter changes, two-sided – Huh7 cells, luciferase reporter, HCV replication inhibitor project, primary screen (AID 1109).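 Note: huh7 hepatoma cells harbouring a luciferase neomycin HCV replicon reporter; luciferase luminescence as measure of HCV replicon replication; test concentration not given here.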 To be noted: Huh7 HCV replicon luciferase reporter, 48 h; higher = more signal. For orientation: In a reporter assay the amount or activity of a reporter protein is the signal.
Test [3] addresses Left-right determination factor 2 (Homo sapiens) (UniProt O00292). Put plainly: small molecules binding LEFTY2 protein – biochemical, small-molecule microarray, 635 nm fluorescence scan, primary screen (AID 1110). The note with it: higher = more signal.
The target of test [4] is Calmodulin-1 (Homo sapiens) (UniProt P0DP23). Put plainly: small molecules binding calmodulin-1 with EGTA – biochemical, small-molecule microarray, Cy5-labelled CALM1, profiling panel (AID 1111).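 Note: labelled calmodulin applied in Tris saline Tween buffer holding calcium plus EGTA and DTT.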 The note with it: Cy5-CALM1 binding fluorescence, higher = more signal.
Test [5] has the same target. In words: small molecules binding Ca-loaded calmodulin-1 – biochemical, small-molecule microarray, Cy5-labelled CALM1, plus calcium, artefact control for SMM control-protein annotation, profiling panel (AID 1112).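 Note: score merges spot fluorescence with signal to noise from triplicate slides.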 The note with it: Cy5-CALM1 binding fluorescence, higher = more signal.
Test [6] is described as follows: probe aWnt5a binding to arrayed compounds – biochemical, biotinylated probe, 635/667 nm fluorescence, primary screen (AID 1113).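 Note: score merges 667 nm fluorescence intensity with signal-to-noise per printed feature.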 To be noted: small-molecule microarray, higher = more signal.
A short description of test [7]: probe aShh binding to arrayed compounds – biochemical, biotinylated probe, 635/667 nm fluorescence, primary screen (AID 1114).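 Note: probe is biotin-labelled aShh protein from a stem cell growth factor screen; measures binding of labelled protein to compounds printed on the slide; score merges feature fluorescence at 667 nm with signal-to-noise.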 To be noted: small-molecule microarray, higher = more signal.
Test [8] can be described thus: probe aNog binding to arrayed compounds – biochemical, biotinylated probe, 635/667 nm fluorescence, primary screen (AID 1115).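 Note: probe is biotinylated aNog protein used at 0.15 µg/mL for 1 h at 4 C; z-score combines 667 nm fluorescence of each spot with its signal to noise.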 The note with it: small-molecule microarray, higher = more signal.
Test [9] addresses Torsin-1A-interacting protein 1 (Homo sapiens) (UniProt Q5JTV8). In words: compound microarray binding of lysate hLAP1 – cell lysate, small-molecule microarray, COS7 lysate, 635/667 nm fluorescence, primary screen (AID 1116). To be noted: 635 nm fluorescence, higher = more signal.
Test [10] deals with Alpha-bungarotoxin (Bungarus multicinctus) (UniProt P60615). In words: compounds binding labelled alpha-BTX control protein – biochemical, small-molecule microarray, Alexa647 label, 635/667 nm fluorescence, artefact control for SMM control protein annotation, profiling panel (AID 1117). To be noted: alpha-BTX-A647 binding fluorescence, higher = more signal.
Chain of Alpha-bungarotoxin (Bungarus multicinctus) (P60615 whole entry, looked up): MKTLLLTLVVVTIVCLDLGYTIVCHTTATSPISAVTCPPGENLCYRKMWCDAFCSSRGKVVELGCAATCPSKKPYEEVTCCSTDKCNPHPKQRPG
Test [11] addresses Albumin (Bos taurus) (UniProt P02769). In words: compounds binding labelled BSA control protein – biochemical, small-molecule microarray, Alexa647 label, 635/667 nm fluorescence, artefact control for SMM control protein annotation, profiling panel (AID 1118).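 Note: score merges 667 nm emission intensity and signal-to-noise per printed compound spot.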 The note with it: BSA-A647 binding, fluorescence 635 nm, higher = more signal.
Test [12] is described as follows: probe aXIP binding to arrayed compounds – biochemical, NeuroSMM set, 635/667 nm fluorescence, primary screen (AID 1119).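 Note: probe is the protein aXip251-270 applied at 1 µg/mL to compound-printed slides; binding of probe to printed compounds measured as 667 nm fluorescence plus signal to noise.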 To be noted: small-molecule microarray, higher = more signal, called active from +8 up or from −8 down.
Test [13] in a line: probe aNOTCH3 binding on compound microarray – biochemical, small-molecule microarray, 635/667 nm fluorescence, primary screen (AID 1120).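 Note: probe is a biotin-tagged antibody raised against NOTCH3 rather than NOTCH3 protein; score merges spot fluorescence near 667 nm with spot signal to noise.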 To be noted: higher = more signal.
Test [14] can be described thus: probe aNOTCH2 binding on compound microarray – biochemical, small-molecule microarray, 635/667 nm fluorescence, primary screen (AID 1121).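 Note: score merges feature fluorescence read at 667 nm with its signal to noise.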 The note with it: higher = more signal.
Test [15] has as its target Carbonic anhydrase 2 (Homo sapiens) (UniProt P00918). In words: compounds binding carbonic anhydrase 2 – biochemical, small-molecule microarray, Alexa647-labelled CAII, profiling panel (AID 1122). To be noted: CAII-A647 binding fluorescence, higher = more signal.
Test [16] in a line: COS7 lysate on small-molecule microarray, probe aHis, 635 nm (AID 1123).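 Note: z-score combines 667nm fluorescence intensity with signal-to-noise per printed compound spot.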 To be noted: COS7 cell lysate, fluorescence, higher = more signal.
Test [17] can be described thus: probe aLAP1 signal on lysate-treated microarray – cell lysate, small-molecule microarray, COS7 lysate, primary screen (AID 1124).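 Note: lysate comes from COS7 cells expressing LAP1 and is applied at 0.3 µg/mL; score merges spot fluorescence near 667 nm with signal-to-noise over triplicate slides.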 To be noted: probe aLAP1, fluorescence, higher = more signal.
In test [18] the test system is Sam68 (KHDRBS1). In words: compounds binding KHDRBS1 protein – biochemical, small-molecule microarray, 635 nm fluorescence, primary screen (AID 1125).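 Note: score merges 667 nm channel intensity with signal to noise over triplicate slides.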 To be noted: higher = more signal.
Test [19] deals with Chordin-like protein 2 (CHRDL2). Put plainly: compounds binding chordin-like 2 – biochemical, small-molecule microarray, 635 nm fluorescence, primary screen (AID 1126).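 Note: printed compound slides probed with Chrdl2 protein at 4 µg/mL for 1 h at 4 C; score merges 667 nm emission intensity with signal to noise over three replicate slides.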 The note with it: fluorescence 635 nm, higher = more signal.
The target in test [20] is Concanavalin-A (Canavalia ensiformis) (UniProt P02866). Put plainly: compounds binding concanavalin A lectin – biochemical, small-molecule microarray, Alexa647 label, 635 nm, artefact control for SMM control protein annotation, primary screen (AID 1127).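 Note: z combines 667 nm emission intensity with signal-to-noise across three replicate slides.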 The note with it: ConA-A647 binding fluorescence, higher = more signal.
Chain of Concanavalin-A (Canavalia ensiformis) (P02866 whole entry, looked up): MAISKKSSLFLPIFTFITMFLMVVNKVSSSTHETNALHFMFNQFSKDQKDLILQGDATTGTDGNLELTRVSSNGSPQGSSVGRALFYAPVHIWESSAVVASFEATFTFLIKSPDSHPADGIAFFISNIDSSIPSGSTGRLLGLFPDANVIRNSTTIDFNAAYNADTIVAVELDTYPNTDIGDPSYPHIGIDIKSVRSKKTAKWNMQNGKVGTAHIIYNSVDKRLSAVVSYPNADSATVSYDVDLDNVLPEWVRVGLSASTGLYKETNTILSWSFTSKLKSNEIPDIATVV

Structures are written as SMILES. Calls of active or inactive are those of the source.

Chain of Albumin (Bos taurus) (P02769 whole entry, looked up): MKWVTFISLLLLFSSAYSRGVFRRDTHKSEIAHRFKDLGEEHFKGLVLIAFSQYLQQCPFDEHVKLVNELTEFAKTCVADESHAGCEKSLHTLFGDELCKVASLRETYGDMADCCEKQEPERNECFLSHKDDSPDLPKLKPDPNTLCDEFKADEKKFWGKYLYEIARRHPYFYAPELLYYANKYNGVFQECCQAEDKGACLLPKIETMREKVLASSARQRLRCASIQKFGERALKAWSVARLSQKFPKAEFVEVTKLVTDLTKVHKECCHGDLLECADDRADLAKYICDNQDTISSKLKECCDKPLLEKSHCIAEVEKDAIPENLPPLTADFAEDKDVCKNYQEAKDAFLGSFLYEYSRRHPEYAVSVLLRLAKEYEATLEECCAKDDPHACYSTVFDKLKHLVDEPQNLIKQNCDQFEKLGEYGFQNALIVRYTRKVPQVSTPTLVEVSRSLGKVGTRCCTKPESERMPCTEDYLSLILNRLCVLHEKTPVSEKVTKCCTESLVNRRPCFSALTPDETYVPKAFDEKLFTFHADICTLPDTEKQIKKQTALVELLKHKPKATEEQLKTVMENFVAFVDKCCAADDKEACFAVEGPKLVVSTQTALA
Chain of Torsin-1A-interacting protein 1 (Homo sapiens) (Q5JTV8 whole entry, looked up): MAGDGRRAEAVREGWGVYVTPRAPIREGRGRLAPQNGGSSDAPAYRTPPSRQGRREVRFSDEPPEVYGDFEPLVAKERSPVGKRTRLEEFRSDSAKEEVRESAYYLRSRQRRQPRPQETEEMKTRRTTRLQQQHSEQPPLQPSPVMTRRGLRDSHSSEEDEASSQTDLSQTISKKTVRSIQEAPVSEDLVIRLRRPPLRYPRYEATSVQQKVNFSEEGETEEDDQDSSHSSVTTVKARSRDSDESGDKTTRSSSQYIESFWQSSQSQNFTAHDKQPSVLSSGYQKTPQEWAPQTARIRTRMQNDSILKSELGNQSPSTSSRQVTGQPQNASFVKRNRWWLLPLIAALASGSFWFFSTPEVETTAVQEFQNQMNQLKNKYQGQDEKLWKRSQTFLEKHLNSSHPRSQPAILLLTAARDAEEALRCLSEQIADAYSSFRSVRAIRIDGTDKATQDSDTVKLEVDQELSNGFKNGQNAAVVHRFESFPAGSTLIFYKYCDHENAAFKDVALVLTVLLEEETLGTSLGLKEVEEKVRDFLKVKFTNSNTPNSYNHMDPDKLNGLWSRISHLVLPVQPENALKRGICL
Chain of Left-right determination factor 2 (Homo sapiens) (O00292 whole entry, looked up): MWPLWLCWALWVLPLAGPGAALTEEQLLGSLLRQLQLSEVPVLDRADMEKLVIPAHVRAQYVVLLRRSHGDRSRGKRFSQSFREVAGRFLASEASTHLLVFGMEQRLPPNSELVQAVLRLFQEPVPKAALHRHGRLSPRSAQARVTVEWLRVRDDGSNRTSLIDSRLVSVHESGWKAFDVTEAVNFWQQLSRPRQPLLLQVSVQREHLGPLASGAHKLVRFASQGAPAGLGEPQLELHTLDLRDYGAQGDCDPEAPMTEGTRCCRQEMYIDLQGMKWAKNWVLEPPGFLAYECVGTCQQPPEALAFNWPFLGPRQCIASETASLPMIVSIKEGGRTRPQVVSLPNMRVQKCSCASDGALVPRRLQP

With `O=C1C2C=CC(C(O)c3cccc4ccccc34)N(Nc3ccccc3)C2C(=O)N1c1ccccc1` (stereo not given), the composite z-score was 1.38 in [1]; 0.321 in test [3]; 0.972 in test [4]; -0.8 in [5]; 0.0725 in [6]; 0.424 in test [7]. In addition, the composite z-score in test [8] was 1.05; in test [9], 0.759; in [10] it was 2.06; in [11], 0.571; in [13] it was 0.277; in test [14], 0.0312. Moreover, the composite z-score in [15] worked out at 0.655; in test [16], 2.28; in test [17], 1.47; in test [18], 0.983; in test [19] it was 0.724; in test [20], 0.89. Further, in [2], the z-score was -1.29. The composite Z-score in test [12] was 0.739 (inactive).
Regarding `C=CCOC(=O)[C@@H]1[C@H]2C(=O)O[C@H](c3ccccc3)[C@H](c3ccccc3)N2[C@H](c2ccc(OCCOC(=O)[C@H]3C[C@H]4C(=O)N[C@@H](Cc5ccccc5)C(=O)N4[C@H]3c3cccc(OCCO)c3)cc2)[C@@]12C(=O)Nc1ccc(I)cc12`, the composite z-score is 0.88 in test [1]; 0.413 in test [3]; -0.573 in test [4]; -0.771 in test [5]; -0.0161 in [6]; 0.116 in test [7]. The composite z-score in test [8] is 0.749; in test [9] it was 1.29; in test [10] it was 1.03; in [11], -0.868; in test [13], 0.319; in test [14] it was -0.103. Moreover, the composite z-score in test [15] was found to be 0.344; in test [16], 0.798; in [17], 0.331; in [18], 1.31; in [19], 1; in [20], 1.11. This compound displayed a z-score in [2] of -2.08. Also, the composite Z-score in test [12] was 0.111 (inactive).
Take `O=C1N(Cc2ccccc2)c2ccccc2[C@H]2OC(c3ccc(OCCCO)cc3)=N[C@@]12CCS(=O)(=O)c1ccccc1`: the composite z-score is 1.46 in test [1]; 0.479 in [3]; 1.76 in [4]; -0.465 in test [5]; 0.0317 in test [6]; 0.435 in test [7]. For the same compound, the composite z-score is 0.347 in test [8]; 0.557 in test [9]; 0.977 in [10]; 0.273 in test [11]; 0.0538 in test [13]; -0.112 in [14]. Moreover, the composite z-score is 0.692 in test [15]; 2.83 in test [16]; 0.948 in [17]; 1.29 in test [18]; 0.376 in test [19]; 0.54 in test [20]. The z-score in test [2] is -2.22. Further, in test [12], the composite Z-score was -0.313 (inactive).
Take `COCC(=C=CC[C@@H](O)c1ccccc1OCCO)C[C@@H](O)COCc1ccccc1`: the composite z-score in [1] is -0.0562; in test [3] it was -0.522; in test [4], 1.16; in [5], 0.0936; in test [6], 0.0158; in test [7], 0.536. For the same compound, the composite z-score in test [8] was 0.998; in [9], 2.56; in [10], -0.18; in test [11], 0.521; in test [13], 0.779; in test [14], 0.365. Moreover, the composite z-score was 0.73 in [15]; 2.22 in test [16]; 1.04 in test [17]; 1.04 in test [18]; -0.463 in test [19]; 0.244 in test [20]. In [2], this compound gave a z-score of -0.868. In test [12], the composite Z-score is 0.418 (inactive).
With `COc1ccccc1CN1C(=O)c2ccccc2[C@@]2(Cc3ccccc3N(C3CC3)C2=O)[C@@H]1c1ccc(CO)cc1`, the composite z-score is -0.447 in test [1]; -0.921 in [3]; 0.117 in test [4]; -0.164 in test [5]; -0.131 in [6]; 0.0062 in test [7]. The composite z-score is -0.422 in [8]; -0.455 in test [9]; 0.134 in [10]; 0.0999 in test [11]; -0.15 in test [13]; -0.112 in [14]. For the same compound, the composite z-score is 0.669 in [15]; 0.165 in test [16]; -0.978 in test [17]; -0.557 in test [18]; -0.39 in [19]; 0.107 in test [20]. In [2], this compound registered a z-score of -0.344. The composite Z-score in test [12] was 0.794 (inactive).
